In the library only some 3.2% were active in any assay of this set; here they are far more common.
Rtt109 Vps75 – blocks Candida albicans Rtt109/Vps75 acetyltransferase activity | 330,000 compounds, 0.16% hits | inhibition, % at 34.9 µM | Q5AAJ8 | purified Rtt109/Vps75, ThioGlo CoA-SH fluorescence, 4 h;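 active = inhibition of at least 50% in every replicate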
Target sequence (Q5AAJ8 whole entry, looked up): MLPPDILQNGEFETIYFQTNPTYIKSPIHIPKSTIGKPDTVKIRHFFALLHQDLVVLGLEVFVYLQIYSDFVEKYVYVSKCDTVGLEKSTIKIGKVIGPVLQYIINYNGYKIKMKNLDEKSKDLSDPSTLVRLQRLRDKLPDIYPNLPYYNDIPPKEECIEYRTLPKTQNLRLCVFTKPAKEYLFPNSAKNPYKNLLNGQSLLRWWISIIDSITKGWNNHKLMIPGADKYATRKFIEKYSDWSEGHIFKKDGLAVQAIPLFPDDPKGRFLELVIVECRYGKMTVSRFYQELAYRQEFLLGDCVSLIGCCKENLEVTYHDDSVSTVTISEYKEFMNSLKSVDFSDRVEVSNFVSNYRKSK
dFosB activator – mouse delta FosB homodimer activation; 340,000 compounds, 0.99% hits; purified delta FosB, TAMRA-CDK5 oligo fluorescence polarization; percent of positive-control signal above neutral wells; P13346; AID 493131; activation, % at 25 µM;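 active = mean activation above about 17%, with every replicate also reaching it, limit read from the data, passing the limit was not always enough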
CDK5 p35 inh – inhibitors of human CDK5/p35 kinase | 330,000 compounds, 0.01% hits | Recombinant CDK5/p35, ADP-Glo luminescence, 60 min | AID 488839 | inhibition, % at 10 µM;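 active = highest replicate inhibition of at least 50% and at least 75% of replicates reaching 50%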
esBAF inh – SWI/SNF esBAF complex inhibition; mouse ES cells, Bmi1-luciferase knock-in reporter, 24 h; 100% = twice the neutral-well signal; reporter increase, % at 12.5 µM; 350,000 compounds, 2% hits; AID 602393; in the data active = activation above about 40%;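 note: a rise in the Bmi1 reporter signal indicates esBAF inhibition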
DYRK1A inh – Dyrk1A (rat) kinase inhibition; Q63470; ADP-Glo luminescence, NFATc1 peptide; inhibition, % at 12.5 µM; 310,000 compounds, 0.43% hits; AID 504441; in the data active = inhibition above about 50%
SMARCA2 act – activators of SMARCA2 function. MG213 cells, MMTV-luciferase reporter, dexamethasone, overnight. activation, % at 9.1 µM. 370,000 compounds, 1% hits; in the data active = activation above about 7.8%
A number is an active result; . = inactive; ? = inconclusive; / = not tested or not shown.

SMILES | Rtt109 Vps75 | dFosB activator | CDK5 p35 inh | esBAF inh | DYRK1A inh | SMARCA2 act
CCOc1ccc(C(=O)Nc2ccc(Cl)cn2)cc1Cl | . | ? | . | 132 | . | .
COc1ccccc1NS(=O)(=O)c1cccc(NC(=O)Nc2ccccc2)c1 | . | . | . | / | . | .
O=C(C[C@@H]1C=C[C@H](NC(=O)C2CCOCC2)[C@H](CO)O1)NCC1CC1 | / | / | / | . | / | /
COC(=O)c1[nH]c2ccc(Cl)cc2c1NC(=O)C1CC1 | . | . | . | . | . | .
C[C@H]1CN([C@@H](C)CO)C(=O)c2cccc(NC(=O)C3CCCCC3)c2O[C@@H]1CN(C)Cc1ccc(Cl)c(Cl)c1 | / | / | / | . | / | /
CCOc1cccc2cc(-c3csc(NC(=O)CCC(=O)NCCN4CCCCC4C)n3)c(=O)oc12 (stereo unspecified) | . | . | . | . | . | 7.9
COCCN1C(=O)c2ccc(C(=O)Nc3nccs3)cc2C1=O | . | . | . | . | . | .
CCN1C(=C2C(=O)c3ccccc3C2=O)C=Cc2ccccc21 | . | . | . | 44 | . | .
COc1ccc(C2=Nc3ccccc3N(C(=O)c3cccnc3)C2C(=O)NC(C)(C)C)cc1 (stereo unspecified) | / | / | / | / | / | .
CCN(CC)S(=O)(=O)c1ccc2c(c1)nc(-c1ccccn1)n2C | . | . | . | 60 | . | .
Cc1ccc(S(=O)(=O)Nc2ccc3c(c2)C(=O)N([C@@H](C)CO)C[C@H](C)[C@@H](CN(C)C(=O)Nc2ccc4c(c2)OCO4)OCCCC[C@H](C)O3)cc1 | / | / | / | . | / | /
C[C@@H]1CN([C@@H](C)CO)C(=O)c2cccc(NC(=O)c3cnccn3)c2O[C@@H]1CN(C)S(=O)(=O)c1cccs1 | / | / | / | . | / | /
CO[C@H]1CN(C)C(=O)c2ccc(NS(=O)(=O)c3ccccc3)cc2OC[C@@H](C)N(C)C[C@@H]1C | / | / | / | . | / | /
Cc1ccc(-c2nc3ccc(Cl)cn3c2CC2CCCCC2)cc1 | / | / | / | . | / | .
Cc1cccc(NC(=O)NNC(=O)COc2ccc3ccccc3c2)c1 | . | ? | . | . | . | .
Cc1ccc(C(=O)Nc2nc3ccccc3n2CCN2CCCC2)cc1 | . | . | . | . | . | .
COc1cccc(NC(=O)CNC(=O)N2CC(=O)Nc3ccccc32)c1 | . | . | . | 44 | . | .
Cc1ccc(C(=O)Nc2ccc(N3CCCC3)cc2)cc1 | . | . | . | 44 | . | .
C[C@@H]1CN([C@@H](C)CO)C(=O)Cc2cc(NC(=O)Nc3ccc(F)cc3)ccc2O[C@H]1CN(C)CC1CCCCC1 | / | / | / | . | / | /
CC1=CC2=NC(=O)/C(=C\c3cc(C)n(-c4ccccc4)c3C)C(=N)N2O1 | . | . | . | . | . | .
CCOC(=O)c1cnc(SCCc2ccccc2)nc1N | . | . | . | 42 | . | .
CC1=C(C(=O)N(C)C)CC(CC(=O)NC2CCCC2)C(=O)N1CCC1=CCCCC1 (stereo unspecified) | / | / | / | 49 | / | .
CCCc1nc2ccc(C)cn2c1Cc1cccc(Cl)c1 | / | / | / | 45 | / | .
Cc1c(C(=O)Oc2cccc3ccccc23)cnn1-c1ccccc1 | . | . | . | 45 | . | .
COc1cc(OC)cc(C(=O)NNC(=O)c2ccccn2)c1 | / | . | . | . | . | .
SMILES | Rtt109 Vps75 | dFosB activator | CDK5 p35 inh | esBAF inh | DYRK1A inh | SMARCA2 act
COc1ccc(NC(=O)N(C)C[C@H]2Oc3ccc(NS(=O)(=O)c4ccccc4)cc3CC(=O)N([C@H](C)CO)C[C@H]2C)cc1 | / | / | / | . | / | /
Clc1ccc(OCc2nc3ccccc3[nH]2)cc1 | . | . | . | 85 | . | .
COC(=O)c1ccc(COc2cc(C)ccc2C)o1 | . | . | . | 70.0 | . | .
Cc1cccc(-c2cc(N)n(-c3ccccc3)n2)c1 | . | . | . | 54 | / | .
O=c1[nH]c(Cc2ccc(F)cc2)nc2scc(-c3ccc(F)cc3)c12 | . | . | . | 47 | . | .
CCC(=O)Nc1ccc2c(c1)OC[C@@H](C)N(C(=O)CN(C)C)C[C@H](C)[C@@H](OC)CN(C)C2=O | / | / | / | . | / | /
CC(=O)c1ccc(N2CCN(CC(O)COC(c3ccccc3)c3ccccc3)CC2)cc1 (stereo unspecified) | 55 | . | . | . | . | .
Cc1ccsc1C(=O)OCC(=O)Nc1nnc(-c2ccccc2)o1 | . | . | . | . | . | .
